# Measured values reported in ChEMBL document CHEMBL4513160, “CO-ADD screening of MMV (CH) - Small Polar Library”.
# Hit rate of the full screen: of about 23,000 compounds, about 30 (0.1%) showed an effect of 50% or more. The entries come from a sample that favours strong results as a whole. Measured potencies and affinities stand elsewhere.
# Tested on: Pseudomonas aeruginosa
# Conditions: Concentration 300 ug.mL-1; ASSAY_TEST Inhibition of Bacterial Growth; detection method Absorption (OD600); MEDIA CAMHB; plate type 384well; NBS; CORNING #3640; time 18 hr
row,Structure (SMILES),Inhibition
1,CCc1ccc(C2CNCCO2)cc1 (stereo unspecified),46.05%
